# Test results taken from article PMC4336329 (PLoS ONE, 2015).
# Out of some 310,000 compounds screened, about 2,200 (0.71%) showed an effect of 50% or more. The effect is printed as a negative number. The full list was thinned out, with strong results kept by preference.
# Target: human ether-à-go-go-related gene (hERG) potassium channel (human, UniProt Q12809)
# Assay: primary screen, population patch clamp on CHO cells stably expressing hERG; higher = less effect of the substance
# Chain of human ether-à-go-go-related gene (hERG) potassium channel (Q12809 whole entry, looked up): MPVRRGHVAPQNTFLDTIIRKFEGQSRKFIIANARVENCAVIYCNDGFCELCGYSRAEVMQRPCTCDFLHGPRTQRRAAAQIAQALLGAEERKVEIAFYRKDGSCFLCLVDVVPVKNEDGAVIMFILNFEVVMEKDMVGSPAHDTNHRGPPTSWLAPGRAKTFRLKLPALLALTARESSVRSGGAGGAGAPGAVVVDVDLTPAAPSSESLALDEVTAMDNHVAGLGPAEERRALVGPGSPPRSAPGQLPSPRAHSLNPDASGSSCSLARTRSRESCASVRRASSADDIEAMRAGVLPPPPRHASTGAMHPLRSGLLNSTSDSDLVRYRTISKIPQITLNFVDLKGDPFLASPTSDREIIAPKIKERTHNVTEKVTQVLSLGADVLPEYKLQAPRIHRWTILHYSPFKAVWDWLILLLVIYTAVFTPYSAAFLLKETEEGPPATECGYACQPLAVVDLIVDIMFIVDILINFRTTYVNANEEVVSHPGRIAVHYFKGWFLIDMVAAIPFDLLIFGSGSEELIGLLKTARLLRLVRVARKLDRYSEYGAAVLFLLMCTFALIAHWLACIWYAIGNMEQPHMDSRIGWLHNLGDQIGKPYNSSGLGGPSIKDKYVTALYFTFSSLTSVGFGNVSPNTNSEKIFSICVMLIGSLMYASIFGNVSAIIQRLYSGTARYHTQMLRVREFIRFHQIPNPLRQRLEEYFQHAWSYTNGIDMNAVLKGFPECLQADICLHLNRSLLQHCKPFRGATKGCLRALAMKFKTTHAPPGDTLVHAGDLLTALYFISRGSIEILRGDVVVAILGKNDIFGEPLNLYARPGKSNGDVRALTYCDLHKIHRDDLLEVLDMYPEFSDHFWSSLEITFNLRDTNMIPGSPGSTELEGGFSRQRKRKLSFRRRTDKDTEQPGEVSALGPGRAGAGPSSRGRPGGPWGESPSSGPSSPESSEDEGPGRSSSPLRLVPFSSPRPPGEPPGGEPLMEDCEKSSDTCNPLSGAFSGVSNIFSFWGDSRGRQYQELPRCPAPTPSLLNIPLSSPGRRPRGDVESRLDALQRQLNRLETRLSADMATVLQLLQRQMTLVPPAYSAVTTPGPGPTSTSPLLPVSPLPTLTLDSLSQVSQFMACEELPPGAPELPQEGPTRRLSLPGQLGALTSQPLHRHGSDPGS
row,SMILES,"hERG current change (%, negative = inhibition) at 1uM"
1,Cc1ccc(N2CCN(CCCCN3C(=O)C4CCCN4C3=O)CC2)cc1.Cl (stereo not shown),-3.91%
2,COc1ccc(Nc2nc(N)c(C(=O)c3ccc(OC)cc3)s2)cc1,-5.28%
3,COc1ccc(OC)c(-c2csc(N(Cc3ccco3)C(=O)c3cccs3)n2)c1,-0.179%
4,CCc1ccc(/C=C(/C#N)C(N)=S)s1,15%
5,CC(C)(C)NCCOc1ccc2ccccc2c1,14.6%
6,COc1ccc(C(=O)C2CCCN(Cc3cccc4c3OCO4)C2)cc1OC (stereo not shown),-29.3%
7,OC(COc1cccc2ccccc12)CN1CCN(c2ccc(Cl)cc2)CC1 (stereo not shown),-1.91%
8,COc1ccc(Cc2noc(CN3CCN(C4CCc5ccccc5C4)CC3)n2)cc1OC (stereo not shown),-32%
9,CCOCCCn1c(=N)c(S(=O)(=O)c2ccc(C)cc2)cc2c(=O)n3cc(C)ccc3nc21,16.1%
10,CN(C)c1ccc(/C=C(\NC(=O)c2ccccc2)C(=O)NCCN2CCOCC2)cc1,8%
11,Cc1cc(N/N=C/c2ccco2)c2ccccc2n1,10.7%
12,Cc1ccc(S(=O)(=O)NCCC(=O)OCC(=O)N(Cc2ccccc2)C(C)(C)C)cc1C,-0.298%
13,Cc1ccc(S(=O)(=O)N2CCN(c3nc(CN4CCCC4)nc4sc(C)c(C)c34)CC2)cc1,-48.8%
14,CC1(C)Cc2c(c(=S)nc(-c3ccccc3)n2CCN2CCOCC2)CO1,6.74%
15,CN(CC(=O)Nc1ccc(Cl)c(Cl)c1)C(=O)C1CCCC1,5.9%
16,CN(CCNC(=O)c1ccc(CS(=O)(=O)c2c(Cl)cccc2Cl)o1)CCc1ccccc1,-50.4%
17,Cc1ccccc1OCc1n(CC(=O)OC2CC(C)CCC2C(C)C)c2ccccc2[n+]1C.[Cl-] (stereo not shown),-1.86%
18,CCCN1CCC(=O)N([C@H](CSc2ccc(C)cc2)c2ccccc2)CC1,-76.3%
19,CN(CCc1ccccn1)Cc1ccc(Cl)cc1,-24.6%
20,COc1ccc(C2C=C(Nc3ccccc3)C(=O)N2c2ccccc2)cc1OC (stereo not shown),20.1%
21,O=c1[nH]c(=O)n(Cc2ccco2)c2c1C(C(F)(F)F)(C(F)(F)F)N=C(Cc1ccccc1)N2,6.17%
22,Cc1ccc2nc3c(cc(C(=O)NCCN4CCOCC4)c(=N)n3CCCN3CCOCC3)c(=O)n2c1,5.89%
23,CSc1ccccc1C(=O)N1CCC2(CC1)CC(=O)c1ccccc1O2,-27.2%

row,SMILES,"hERG current change (%, negative = inhibition) at 1uM"
1,Cc1ccc(S(=O)(=O)CC(O)COc2ccc(F)cc2Cl)c(C)c1 (stereo not shown),7.06%
2,COc1ccccc1C(=O)Nc1c2c(nn1-c1cccc(C)c1C)CS(=O)C2 (stereo not shown),-3.22%
3,Cc1cc(CN(C)C(=O)c2ccc(OC3CCN(CCc4ccccc4)CC3)cc2)on1,-77.5%
4,CC(C)CN1C2CCCC1CC(NC(=O)c1ccc([N+](=O)[O-])cc1)C2 (stereo not shown),-70.1%
5,C=CCn1c(=N)c(C(=O)NCCCOC)cc2c(=O)n3cc(C)ccc3nc21,-41.9%
6,Cc1ccc2cc(C#N)c(N3CCN(C(=O)c4ccccc4)CC3)nc2c1,-6.89%
7,COc1ccc(CC(=O)NNS(=O)(=O)c2ccc([N+](=O)[O-])cc2)cc1OC,16%
8,COc1cccc(OC)c1CN1CCCC(C(=O)c2ccccc2SC)C1 (stereo not shown),-37.8%
9,CCN1CCN(C(=O)/C=C/c2ccc(OC)c(OC)c2)CC1,14.8%
10,Cc1ccccc1Nc1nc2nonc2nc1N1CCOCC1,6.45%
11,COc1ccc(C(=O)Nc2cccc(-c3ccc4nncn4n3)c2)cc1,7.11%
12,CC1=NN(c2ccc(C(=O)O)cc2)C(=O)/C1=C/c1ccc(-c2ccccc2F)o1,15.2%
13,NC(=O)CSc1nc2c(c(=O)n1-c1ccccc1)C1(CCCCC1)Cc1ccccc1-2,16.4%
14,CC1CCCN(CCOCCOc2ccc(Br)cc2Cl)C1.O=C(O)C(=O)O (stereo not shown),-7.22%
15,O=[N+]([O-])c1cccc(CN2CCC(Cc3ccccc3)CC2)c1,-45.6%
16,CCN(CC)c1ccc(/C=N/N2CCN(Cc3ccccc3)CC2)c(O)c1,-0.743%
17,COc1ccc(C(CNC(=O)COc2ccccc2)N2CCCCC2)cc1 (stereo not shown),-4.21%
18,COc1ccc(NC(=O)C2CCN(C(=O)c3ccc(OC)cc3)CC2)cc1,-69.6%
19,O=C(CCCSc1nc2ccccc2[nH]1)N1CCN(c2ccc([N+](=O)[O-])cc2)CC1,-86.9%
20,O=C(Nc1cc(Br)ccc1O)C1CC(c2ccccc2Cl)=NO1 (stereo not shown),18.5%
21,Cc1c(N=C/C=C2\N(C)c3ccccc3C2(C)C)c(=O)n(-c2ccccc2)n1C,-15.5%
22,CC(=O)c1ccc(C(=O)N2CCCC(N3CCN(c4ccc(F)cc4)CC3)C2)s1 (stereo not shown),-51.3%
23,CCCCCn1c(=N)n(CC(O)COc2ccccc2OC)c2ccccc21 (stereo not shown),-82.8%

row,SMILES,"hERG current change (%, negative = inhibition) at 1uM"
1,COc1ccc(OCC(=O)N2CCC3(CC2)CC(=O)c2ccccc2O3)cc1,-70.2%
2,CC(C(=O)N1CCc2ccccc21)N1CCN(Cc2ccccc2)CC1 (stereo not shown),4.18%
3,CCC(=O)N1CCc2cc(S(=O)(=O)NC(C(=O)NCc3ccc(C)cc3)C(C)C)ccc21 (stereo not shown),1.57%
4,CN(C)C(=O)CSc1nc2ccccc2n1Cc1ccccc1,4.73%
5,OC1CCCN(CC(O)COc2ccc(-c3ccccc3)cc2)C1 (stereo not shown),-0.151%
6,Cc1ccc(CCNC(=O)C2CCN(S(=O)(=O)N3CCC4(CC3)OCCO4)CC2)cc1,9.02%
7,Cc1ccc2nc3c(cc(C(=O)NC4CCCC4)c(=N)n3CCCn3ccnc3)c(=O)n2c1,-2.46%
8,CCOC(=O)C1(CCOc2ccccc2)CCN(Cc2cc(OC)ccc2OC)CC1,-60.1%
9,N=c1c(C(=O)NC2CCCC2)cc2c(=O)n3ccccc3nc2n1CCCN1CCOCC1,-63.7%
10,COC(=O)c1cc(NC(=O)CN2CCC(C(N)=O)(N3CCCCC3)CC2)cc(C(=O)OC)c1,5.65%
11,COc1ccc(CCNC(=O)c2[nH]c(C)c(C(C)=O)c2C)cc1,10.9%
12,CSc1ccc(CN2CCC(n3nccc3NC(=O)c3ccccc3C)CC2)cc1,-83.8%
13,CCN(CC)CCn1c(NS(=O)(=O)c2ccc(Cl)cc2)nc2ccccc21.Cl,-69%
14,COc1ccc(S(=O)(=O)N2CCC(N3CCN(Cc4ccccc4)CC3)CC2)cc1.O=C(O)C(=O)O,-14.4%
15,Cc1ccc([N+](=O)[O-])c(OCCCN2CCC(Cc3ccccc3)CC2)c1.O=C(O)C(=O)O,-95.8%
16,COCc1cc(CN2CCN(CCc3ccccc3)C(CCO)C2)ccc1OC (stereo not shown),-32.3%
17,CCC1CCCCN1CCCNC(=O)c1cn(CC)c2ccc(S(=O)(=O)N(C)C3CCCCC3)cc2c1=O (stereo not shown),-75.5%
18,O=C(c1cc(F)c(F)cc1Cl)N1CCN(c2ccc([N+](=O)[O-])c3ncccc23)CC1,-53.6%
19,C/C(Cl)=C/Cn1c(SCC(C)C)nc2c1c(=O)[nH]c(=O)n2C,10%
20,Cn1cnc([N+](=O)[O-])c1Cl,11%
21,COc1ccc(C(=O)NCCCn2ccnc2)cc1[N+](=O)[O-],3.98%
22,O=C(CN1CCN(Cc2ccccc2F)CC1)Nc1ccccc1Cl,8.26%
23,O=C(COc1ccc2ccc(=O)oc2c1)Nc1nccs1,2.46%

row,SMILES,"hERG current change (%, negative = inhibition) at 1uM"
1,CCCOc1ccc(NC(=O)CC2C(=O)N(c3ccc(OCC)cc3)C(=S)N2C2CC2)cc1 (stereo not shown),-3.7%
2,COc1ccc(OC)c(-n2c(CN3CCC(C(N)=O)CC3)nc3ccccc3c2=O)c1,7.22%
3,CC(C)N1CCN(Cc2cccn2-c2nccs2)CC1CCO (stereo not shown),11.5%
4,COc1cccc(NC(=O)Cn2nc(Cc3cccnc3)c3ccccc3c2=O)c1,-8.3%
5,CCOC(=O)C1(Cc2ccccc2)CCCN(CCCn2cccn2)C1 (stereo not shown),3.88%
6,CCC(=O)O[C@]1(C(=O)CCl)[C@@H](C)C[C@H]2[C@@H]3CCC4=CC(=O)C=C[C@]4(C)[C@@]3(F)[C@@H](O)C[C@@]21C,18%
7,CCOc1ccc2nc(N3CCC(C(=O)N4CCN(C(=O)c5ccco5)CC4)CC3)sc2c1,-89.3%
8,CC(C)CCC(CCN1CCOCC1)c1ccc2c(c1)OCO2.Cl (stereo not shown),-76.8%
9,CC1(C)Cc2c(cnn2-c2ccc(F)cc2)C(NC(=O)C(C)(C)O)C1 (stereo not shown),12.6%
10,COc1ccc(-c2nsc(SCC(=O)Nc3cc(C)on3)n2)cc1,11.9%
11,N#CC(C#N)=Cc1ccc(N2CCCC2)cc1,5.75%
12,CCN(CC)S(=O)(=O)c1cccc(C(=O)Nc2ccccc2)c1,-0.175%
13,CCN(CC)Cc1cc(NC2=NS(=O)(=O)c3ccccc32)ccc1OC(=O)C(C)C.Cl,5.53%
14,CCOc1ccc(/C(O)=C2/C(=O)C(=O)N(CCCN3CCOCC3)C2c2ccc(F)cc2)cc1C (stereo not shown),16.5%
15,Cn1c(CC(=O)Nc2ccc(Cl)c(Cl)c2)nnc1SCC(=O)NCc1ccccc1,9.85%
16,CCOCCN1CCN(c2c(CC)c(C)nc3cc(-c4cc(OC)cc(OC)c4)nn23)CC1,-14%
17,CCOC(=O)c1ccc(CSc2nnc(N)s2)cc1,5.39%
18,COc1ccc(C(c2sc3nc(C)nn3c2O)N2CCN(Cc3ccccc3)CC2)cc1OC (stereo not shown),3.82%
19,COC(=O)c1[nH]c2ccc(Cl)cc2c1NC(=O)CN1CCC(C(N)=O)CC1,10.6%
20,COc1cc(O)c(C(CCN2CCCCC2)c2ccc3c(c2)OCO3)c(OC)c1 (stereo not shown),-72.1%
21,COc1ccc(C(CCNCc2ccc(N(C)C)cc2)C(C)C)cc1 (stereo not shown),2.49%
22,C(=NCCCN1CCOCC1)c1ccc2c(c1)OCO2,16.1%
